Screening results as filed in PubChem.
The list is not random: actives were taken first. Their share in the collection is about 5.4%.
Sm TGR inh: blocks Schistosoma mansoni thioredoxin glutathione reductase | AID 485364 | purified TGR, DTNB reduction, TNB absorbance 405 nm | Q962Y6 | Potency, µM (highest dose often 114 µM), without a hit: top-dose activity change, negative = inhibition, usual class: inhibitors | 3% of 360,000 active; active = well fitted inhibition curve with a large enough effect; inconclusive = small, poorly fitted or top-dose-only effect; inactive = no such curve, though single readings can be large or run the other way; note: nearly all actives have a fitted effect of over 60% in size
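First, TGR (20 nM dispensed) and NADPH were mixed with compound. Second, a 15 min room-temperature incubation followed. Third, further NADPH and then DTNB were added to start the reaction. Finally, TNB absorbance was monitored kinetically.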
LASV entry inh: Lassa virus entry inhibition; Lassa virus pseudotype entry inhibition, cell reporter; Potency, µM (series often up to 37.9 µM), inactives show at the top dose activity change, negative = inhibition, hits mostly inhibitors; 1.2% of 300,000 active; AID 540256; calls by dose curve; tested in HEK293 cells; note: nearly all actives have a fitted effect of over 50% in size
FMDV antiviral: antivirals against foot and mouth disease virus; 1.2% of 410,000 active; AID 1159524; Potency, µM (highest dose often 57.9 µM), without a hit: at the top dose activity change, negative = inhibition, usual class: inhibitors; FMDV antiviral cell-based qHTS; calls by dose curve; tested in HEK293T cells; note: read-out not given here; nearly all actives have a fitted effect of over 45% in size
Vaccinia mCherry: vaccinia inhibition (mCherry reporter); Vaccinia virus mCherry reporter infection, fluorescence; Potency, µM (highest dose often 36.5 µM), inactives show at the highest dose activity change, negative = inhibition, most hits filed as inhibitors; 0.63% of 310,000 active; AID 720579; calls by dose curve; tested in A549 cells; note: nearly all actives have a fitted effect of over 35% in size
MARV entry inh: Marburg virus entry inhibition; Marburg virus pseudotyped entry inhibition, cell reporter; Potency, µM (series often up to 37.8 µM), without a hit: at the top dose activity change, negative = inhibition, actives largely listed as inhibitors; 1.8% of 300,000 active; AID 540276; calls by dose curve; tested in HEK293 cells
VACV Venus inh: vaccinia inhibition (Venus reporter). Vaccinia virus Venus reporter expression, fluorescence. Potency, µM (titrated, usually from 36.5 µM), inactives show at the highest dose activity change, negative = inhibition, usual class: inhibitors. 0.46% of 330,000 active. AID 720580; calls by dose curve; tested in A549 cells; note: nearly all actives have a fitted effect of over 30% in size
The depositor's hits bear a star; i = inactive; ? = inconclusive; · = no result given; [ ] = another dose, or the depositor's remark. % is set by controls: 0 for no effect and ±100 for the full control effect; potency is the fitted concentration of half-maximal effect.

SMILES | Sm TGR inh | LASV entry inh | FMDV antiviral | Vaccinia mCherry | MARV entry inh | VACV Venus inh
COc1ccc(/C=C/C(=O)N2CCN(c3ccccc3)CC2)cc1S(=O)(=O)N1CCOCC1 | 6% | ? | 14µM* | -24% | -16%[46.1 µM] | -22%
COC(=O)c1c(Oc2ccc(C(C)=O)cc2)nnc(-c2ccccc2)c1-c1ccccc1 | 13% | ? | ? | -14% | 6.3µM* | -17%
O=C(/C=C\Nc1cccc(F)c1)c1cccs1 | -2% | 11µM* | -36% | -15% | ? | -7%
CCOc1ccc(OCCN2CCCCC2)cc1 | 5% | -2% | -5% | -15% | 1% | -8%
CCOC(=O)C1NNN2C3CCCCC3C(N(CC)CC)NC12 (configuration not stated) | · | · | · | · | 18%[46.1 µM] | ·
Cc1ccccc1-c1nc(CS(=O)(=O)CC(=O)NCCc2ccccc2)c(C)o1 | ? | 23%[46.1 µM] | -19% | -5% | -3%[46.1 µM] | -9%
O=C(c1cccc(C(=O)N(c2ccccn2)C2CCCCC2)c1)N(c1ccccn1)C1CCCCC1 | 8% | ? | -7% | -26% | 9.2µM* | -24%
COc1ccc(OC)c2sc(NC(=O)c3ccc(S(=O)(=O)N4CCCC4)cc3)nc12 | -3% | 2%[46.1 µM] | ? | -26% | · | -30%
Cc1ccc(CN2CCNC(=O)C2CC(=O)NCC(F)(F)F)o1 (configuration not stated) | 40µM* | -2%[46.1 µM] | 26% | i | 12%[46.1 µM] | -6%
CCOC(=O)C1CCN(C(=O)CN2c3ccc(C(C)C)cc3-c3ccccc3S2(=O)=O)CC1 | 0% | -14%[46.1 µM] | 73% | 3% | 5%[46.1 µM] | -13%
CCCc1oc2ccc(NS(=O)(=O)c3ccc(OC)cc3)cc2c1C(=O)OCC | 5% | 1µM* | 23% | ? | · | ?
Cc1c(C(=O)N(Cc2ccco2)Cc2cccs2)oc2ccccc12 | 0% | 1% | -10% | -17% | -2% | -15%
CCOc1ccc(-n2c(SCC(=O)Nc3cc(C)ccc3C)nc3c([nH]c4ccccc43)c2=O)cc1 | 3% | 26%[46.1 µM] | 0% | -11% | · | -9%
Cn1c(SCC2CCCO2)nnc1C1CCN(Cc2ccco2)CC1 (configuration not stated) | · | · | -2% | -16% | · | -8%
Cc1cc2c(cc3c(SCc4ccccc4Cl)nnc(C)n32)o1 | -2% | 10%[46.1 µM] | 35% | -9% | · | -16%
CCOc1cccc(C(=O)NC(=S)Nc2cccnc2)c1 | 45µM* | ? | 42% | -18% | ? | -15%
Cc1c(Cl)cccc1NC(=O)C(C)N(c1ccccc1)S(C)(=O)=O (configuration not stated) | -8% | 16%[46.1 µM] | 39% | 11% | 19%[46.1 µM] | 8%
O/C=c1\ccc2cccc3nc(C(F)(F)F)nc1c23 | 3.2µM* | -3% | 13µM* | -8% | ? | 10%
C[C@@H]1CN(Cc2ccc3c(c2)CN(C(=O)CCc2nc4ccc(F)cc4[nH]2)CCO3)C[C@H](C)O1 | · | · | -1% | -8% | · | 6%
COc1ccc(-c2nnc(SCC(=O)/C(C#N)=C(\C)N)o2)cc1 | 5% | ? | -32% | · | ? | ·
O=C(NN=Cc1ccc(N(CCCl)CCCl)cc1Cl)c1cccnc1 | · | ? | -27% | ? | 1.6µM* | ?
S=C(NCc1ccco1)NCc1ccco1 | · | 12% | -7% | i | 8% | -9%
COCCn1c(C)cc(C2=NNC(=Nc3ccc(Cl)cc3Cl)SC2)c1C | -2% | -15% | 5% | · | ? | ·
O=C(C1CCCCC1)N1CCN(c2ccnc3cc(Cl)ccc23)CC1 | 4% | 7.9µM* | 28µM* | -25% | ? | -12%
Oc1ccccc1C1Nc2cccc3cccc(c23)N1 | 18µM* | 9% | -19% | -11% | -1% | -6%
Cc1cc(CNC(=O)c2cc(Br)ccc2Cl)nn1C | 2% | 6% | -26% | · | 1% | ·
COCCCN1C(=O)C2C(C(=O)Nc3cc(C)cc(C)c3)C3C=CC2(O3)C1C(=O)NC1CCCCC1 (configuration not stated) | 40µM* | 2% | 0% | 1% | -15%[46.1 µM] | 0%
Cc1cccc(OCCn2cccc2/C=C2/C(=O)NC(=O)N(Cc3ccco3)C2=O)c1 | 4µM* | -22%[46.1 µM] | -2% | i | 6%[46.1 µM] | -8%
